HttQ103 aggreg – reduces HttQ103-GFP aggregates in PC12 cells; hit rate 1.1% among 220,000; AID 1688; Potency, µM (titrated, usually from 46.1 µM), usual class: inhibitors; PC12 HttQ103-GFP aggregates, Acumen cytometry, 40 h; active = well fitted curve in the direction sought with a large enough effect; inconclusive = small, poorly fitted or top-dose-only effect, or another doubt; inactive = no such curve, though single readings can be large; an effect the other way counts as inactive or inconclusive; note: nearly all actives have a fitted effect of over 60% in size
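Aggregate formation scored by laser-scanning cytometer (488 excitation, 500–530 emission) in lysed PC12 cells expressing Q103-GFP after 100 nM tebufenozide induction; library tested in dose series, with ATPLite reagent added in the multiplex.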
Lamin A splicing – modulators of lamin A splicing; HeLa LMNA splicing GFP/RFP minigene ratio, 48 h; hit rate 0.01% among 200,000; Potency, µM (top dose mostly 46.1 µM), most hits filed as inhibitors; active = well fitted inhibition curve with a large enough effect in the signal ratio, with a control signal flat, not every such curve was filed as active; inconclusive = small, poorly fitted or top-dose-only effect, or effect the other way, or a change in a side signal; the % refers to the signal ratio
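S3 HeLa cells stably expressing lamin A-EGFP splicing minigene plus DsRed2, 600 cells/well, 48 h compound exposure at 37C. Laser-scanning cytometry; analysed as GFP (500-530 nm)/RFP (575-640 nm) total intensity ratio; 0.5% DMSO vehicle.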
HTT cytoprotect – Huntington cell model cytoprotection by ATP luminescence; Potency, µM (series often up to 56.4 µM), hits mostly activators; hit rate 0.14% among 230,000; PC12 HTT-Q103 induced, cytoprotection, ATP luminescence, 40 h; active = well fitted curve in the direction sought with a large enough effect; inconclusive = small, poorly fitted or top-dose-only effect, or another doubt; inactive = no such curve, though single readings can be large; an effect the other way counts as inactive or inconclusive; note: nearly all actives have a fitted effect of over 45% in size
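Rat PC12, Q103 Htt exon1-GFP fusion, ecdysone promoter; tebufenozide inducer 100 nM final; compound titration; qHTS, 1500 cells/well; ATPlite luminescent read.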
HPGD inh – HPGD (human) dehydrogenase inhibition. P15428. Potency, µM, most hits filed as inhibitors. hit rate 4.3% among 150,000. purified HPGD, NADH fluorescence kinetic, PGE2 substrate. AID 894
Target sequence (P15428 whole entry, looked up): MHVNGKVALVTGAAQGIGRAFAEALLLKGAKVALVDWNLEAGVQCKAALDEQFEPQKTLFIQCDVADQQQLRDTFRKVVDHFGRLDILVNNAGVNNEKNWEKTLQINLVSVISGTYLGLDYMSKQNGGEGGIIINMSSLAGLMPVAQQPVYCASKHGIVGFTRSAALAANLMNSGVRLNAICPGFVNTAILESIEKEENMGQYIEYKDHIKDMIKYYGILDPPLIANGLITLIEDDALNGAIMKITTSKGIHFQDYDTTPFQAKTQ
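20 nM HPGD preincubated 15 min at room temperature with compound in 50 mM Tris-HCl pH 8, 0.01% Tween 20. Started with 1 mM NAD+ and 30 uM prostaglandin E2; NADH fluorescence (360/450 nm) read 5 times over 30-s intervals, last minus first.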
ALDH1A1 block – blocks purified human ALDH1A1 activity | Purified ALDH1A1, NADH fluorescence, propionaldehyde substrate | Potency, µM (titrated, usually from 75.3 µM), usual class: inhibitors | AID 1030 | hit rate 7.3% among 220,000 | P00352
Target sequence (P00352 whole entry, looked up): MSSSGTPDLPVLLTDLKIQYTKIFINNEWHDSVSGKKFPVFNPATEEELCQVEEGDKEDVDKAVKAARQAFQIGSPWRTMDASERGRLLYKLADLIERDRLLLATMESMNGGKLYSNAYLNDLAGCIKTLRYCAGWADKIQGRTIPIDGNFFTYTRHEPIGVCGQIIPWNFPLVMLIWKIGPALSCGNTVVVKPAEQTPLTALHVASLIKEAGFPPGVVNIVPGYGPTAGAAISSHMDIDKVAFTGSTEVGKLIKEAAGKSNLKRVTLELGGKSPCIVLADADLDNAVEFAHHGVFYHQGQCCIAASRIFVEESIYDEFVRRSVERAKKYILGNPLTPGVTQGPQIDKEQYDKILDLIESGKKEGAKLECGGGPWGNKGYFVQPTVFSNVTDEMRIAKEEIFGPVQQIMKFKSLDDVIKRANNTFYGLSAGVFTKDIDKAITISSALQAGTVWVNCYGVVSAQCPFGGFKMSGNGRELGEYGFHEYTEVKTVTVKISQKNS
Numbers stand for hits; - = inactive; ? = inconclusive; . = no result given; ! = not confirmed by another sample; [ ] = dose if it differs, or a comment. Rows were chosen to be rich in hits. Some 8.8% of all compounds tested hit in one or more screens of this group. Unless noted, calls come from the whole dose curve; as a rule, active = well fitted inhibition curve with a large enough effect (not every such curve was filed as active); inconclusive = small, poorly fitted or top-dose-only effect, or another doubt; inactive = no such curve, though single readings can be large or run the other way.

SMILES	HttQ103 aggreg	Lamin A splicing	HTT cytoprotect	HPGD inh	ALDH1A1 block
C=C(C(C)=O)C(O)c1ccc(C(F)(F)F)cc1 (stereo unspecified)	.	.	-	-	-
O=C(CCN1CCc2ccccc21)c1ccc2c(c1)OCCO2	?	?	-	-	3.16µM
Cc1ccccc1C1CC(=O)Oc2cc(C)c(Br)c(C)c21 (stereo unspecified)	.	.	-	-	-
Cc1cc(C(=O)N/N=C/c2cc(Br)cc(Br)c2OC(=O)c2ccccc2)n[nH]1	4.47µM	?	-[10 µM]	-	-
COc1cccc(S(=O)(=O)Nc2ccc(C(=O)NCc3ccco3)cc2)c1	-	-	-[10 µM]	?	28µM
Cc1cc(C)n2c(SCC(=O)Nc3ccc(F)cc3F)nnc2n1	-	?	-	.	?
O=C(Nc1sc2c(c1C(=O)O)CCC2)c1cccs1	-	?	-[10 µM]	25µM	?
Cc1cc(C)nc(SC2CCCCC2NS(=O)(=O)c2ccccc2)n1 (stereo unspecified)	-	-	-[10 µM]	-	-
CN1C[C@H](C(=O)N[C@]2(C)O[C@@]3(O)[C@H]4CCCN4C(=O)[C@@H](Cc4ccccc4)N3C2=O)C[C@H]2c3cccc4[nH]cc(c34)C[C@@H]21	.	.	-	.	.
COc1ccc(C2C(C#N)=C(N)SC(N)=C2C#N)cc1OC	-	-	-	16µM	28µM
O=C(Nc1ccncc1)C1COc2ccccc2O1 (stereo unspecified)	-	-	-	-	-
O=C(Nc1ccccc1)C1=C[C@@H](c2ccc(Br)cc2)C[C@@H](OCCCCO)O1	-[9.22 µM]	.	-[10 µM]	.	7.9µM
O=c1c2cn[nH]c2nc(SCc2ccccc2F)n1-c1ccc(Br)cc1	13µM	?	.	-	?
Cc1cc(C)n(CC(O)Cn2ccc3ccccc32)n1 (stereo unspecified)	-	-	-	?	-
CC(C)CCN1C(=O)c2ccc(C(=O)NCC3CCCO3)cc2C1=O (stereo unspecified)	-	-	-	-	4.5µM
COc1ccc(CNCc2ccco2)cc1OCc1ccccc1	-	-	-[10 µM]	-	11µM
Clc1ccccc1Cn1nnc2c(N3CCOCC3)nc(C3CC3)nc21	-	-	-	-	20µM
O=C(Cn1nnc(-c2ccc(Cl)cc2)n1)NCCC1=CCCCC1	-	-	-	-	-
C[C@H]1[C@H](C)CC[C@]2(C(=O)O)CC[C@]3(C)C(=CC[C@H]4[C@]3(C)C[C@@H](O)C3[C@](C)(CO)[C@H](O)[C@@H](O)C[C@]34C)[C@H]12 (stereo partly specified)	.	.	.	-	-[13.5 µM]
CC[C@H](C)[C@@H](NC(=O)O[C@@H]1C(=O)c2cc(Br)ccc2O[C@H]1c1ccc2c(c1)OCO2)C(=O)OC	-	-	-	-	25µM!
CC1(C)CC2(CCCN(C(=S)Nc3ccccc3)C2)CCO1 (stereo unspecified)	-[9.22 µM]	.	-[10 µM]	.	.
CCCCn1c(=O)c2c(O)cc(=O)oc2c2ccccc21	-	-	-	-	15.8µM
Cc1cccc(-n2c(C)cc(C)c(C#N)c2=O)c1	-[9.22 µM]	-	-[10 µM]	.	?
O=C(NC(=S)Nc1ncccn1)c1ccccc1Cl	-	-	-[10 µM]	-	-
CCCC(=O)N1CCN(c2ccc(NC(=O)c3cc4ccccc4o3)cc2Cl)CC1	11.2µM	?	-[10 µM]	?	?
SMILES	HttQ103 aggreg	Lamin A splicing	HTT cytoprotect	HPGD inh	ALDH1A1 block
Cn1c(C(=O)N2CCCC2)cc2c(=O)n(C)c3ccccc3c21	-	-	-	22µM	-
CCCOc1cccc(C(=O)O)c1	-	-	-	-	-
N#CC(c1ccccc1)N(CCCCl)C(=O)c1ccccc1 (stereo unspecified)	-	-	-[10 µM]	-	-
CC(=O)NC(=S)NNC(=O)COc1ccc(Br)cc1	-	-	-	.	17.8µM
O=[N+]([O-])C(=C1SCCS1)C(=C(Cl)Cl)N1CCCCC1	-	.	-	.	?
COc1ccccc1N1CCN(c2ncnc3c2cnn3C)CC1	.	-	.	.	.
CCOC(=O)c1ccc(N2C(=O)C3C(C2=O)C(C(=O)c2ccc(Cl)cc2)N2CCCC32)cc1 (stereo unspecified)	?	-	-[0.074 µM]	2.2µM	13µM
O=C(Nc1nc(-c2ccccn2)cs1)c1ccc(Br)s1	1.3µM	?	-	-	-
Cn1cc(Br)c(C(=O)NNC(=O)c2cccc(Br)c2)n1	-	-	-	-	-
CCn1ccnc1CN(C)Cc1cn[nH]c1-c1ccc(OC)c(F)c1	-[9.22 µM]	.	-[10 µM]	.	-
COc1ccc(CCNC(=O)c2cnc3sc(N4CCCC4)nn3c2=O)cc1OC	.	-	.	.	.
COc1cccc(C2SCC(=O)N2c2ccc(Br)cc2)c1OC (stereo unspecified)	-	-	-[10 µM]	-	-
O=C(CSc1nnc(COc2ccccc2F)n1-c1ccccc1)NCc1ccco1	-	-	-	20µM	-
CCS(=O)(=O)n1nc(-c2ccco2)nc1NCc1ccc(C(C)C)cc1	.	-	.	.	.
COc1ccc(CNC(=O)COC(=O)CCC2CCCCC2)cc1	-	-	-[10 µM]	.	5.62µM
N[C@H](CS(=O)O)C(=O)O	.	.	-[1.9 µM]	.	.
CCS(=O)(=O)c1ccc(OC)c(N=Nc2ccc(O)c3ncccc23)c1	7.9µM	.	-	.	-
COc1cccc(/C=C2\N=C(SC)SC2=O)c1OC	-	-	-	25µM	32µM
C=CCn1c(=S)[nH]c2sccc2c1=O	-	-	-	.	32µM
O=C(Cc1ccccc1[N+](=O)[O-])N1CCc2ccccc2C1	-	-	-	.	-
CC(=O)N/N=C(\C)C1COc2ccccc2O1 (stereo unspecified)	-[9.22 µM]	.	-[10 µM]	.	.
O=C(CCN1CCCCCC1)c1ccccc1	-	-	-[1.9 µM]	-	6.3µM
CCN(CC)CCCNC(=O)c1ccc2c(SCC(=O)O)c3c(nc2c1)CCC3	-	-	.	-	-
NNC(=O)CSc1nc(-c2ccccc2)nc2c1CCCC2	-	-	-	.	2µM
Cc1cc(N/N=C/c2ccc(O)c(C)c2O)nc(-c2ccccc2O)n1	16µM	?	-[10 µM]	-	-
SMILES	HttQ103 aggreg	Lamin A splicing	HTT cytoprotect	HPGD inh	ALDH1A1 block
CC(C)c1ccc(CNc2nc(-c3ccco3)nn2C(=O)c2ccc([N+](=O)[O-])cc2)cc1	.	-	.	.	.
COc1ccc(CNC(=S)N/N=C/c2ccc(OC)c(OC)c2)cc1	?	?	-	22µM	?
Nc1ncn([C@@H]2O[C@@H](CO)[C@@H](O)[C@H]2O)c(=O)n1	.	.	-[1.9 µM]	.	.
CCOc1ccc(NC(=O)CN(c2ccc(OC)cc2)S(C)(=O)=O)cc1	-	?	-	-	?
COc1ccccc1CNc1cc(-c2cccc(C#N)c2)ncn1	.	-	-	.	?
COC(=O)C(C(=O)Nc1nc2ccccc2s1)C1CCCC1 (stereo unspecified)	-	-	-	.	-
C=CCn1cc(/C=N/NC(=O)COc2cccc3cccnc23)c2ccccc21	-	-	-[1.9 µM]	-	18µM
